Source: PubChem BioAssay (several laboratories)
The list is not random: actives were taken first. Their share in the collection is about 4.3%.
NR3A LBD binder: NR3A (human) ligand-binding domain modulation | NR3A LBD differential scanning fluorimetry, Tm shift; 0% = protein alone, 100% = glycine-bound protein | Tm shift relative to glycine control, % at 25 µM | hit rate 2.5% among 340,000 | AID 1259313;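 active = melting temperature shift of at least 10% of the positive control shift, at one fixed dose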
rCAG binder: r(CAG) repeat RNA binding; TO-PRO-1 dye displacement fluorescence; inhibition, % at 3 µM; hit rate 1.3% among 370,000; AID 651821;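 active = inhibition above the plate cutoff, the mean of all test compounds on that plate plus 3 SD, cut at about 35% in these data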;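 also: 0% = DMSO alone and 100% = 100 µM mitoxantrone as full dye displacement; higher means more dye released from RNA so lower well fluorescence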
FAS TE block: FAS thioesterase (human) inhibition; recombinant FAS-TE, OMFH fluorogenic substrate, fluorescence endpoint; hit rate 0.67% among 360,000; P49327; inhibition, % at 15 µM;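 active = compounds whose normalised, plate-corrected inhibition of enzyme fluorescence in the single-dose primary screen is 50% or more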;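 also: 0% = DMSO with enzyme and 100% = substrate without enzyme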
NadD block: blocks S. aureus nicotinate mononucleotide adenylyltransferase; purified NadD enzyme, colorimetric absorbance read-out; inhibition, % at 20 µM; hit rate 0.78% among 360,000; AID 602399; in the data active = inhibition above about 26%
rCAG binder conf: r(CAG) RNA repeat binding, confirmation; hit rate 70% among 4,300; AID 652065; inhibition, % at 3 µM; shares compounds with rCAG binder; TO-PRO-1 dye displacement fluorescence;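 active = inhibition above a per-plate cutoff, the mean inhibition of sample wells plus 3 SD, cut at about 35% in these data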;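 also: loss of TO-PRO-1 fluorescence as compound displaces dye from 1x1 AA loop RNA; 0% = DMSO only wells and 100% = 100 µM mitoxantrone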
dCAG dye counter: disrupts DNA CAG TO-PRO-1 complex, flagging rCAG hits. shares compounds with rCAG binder. d(CAG) DNA oligo TO-PRO-1 dye displacement, fluorescence. inhibition, % at 3 µM. hit rate 94% among 4,300;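 active = inhibition above its plate's cutoff, the mean test-well inhibition plus 3 SD, cut at about 4.8% in these data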;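 also: 0% = DNA dye mix with DMSO and 100% = 100 µM mitoxantrone; hits displace the dye from DNA and so lower well fluorescence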
DNA CAG DR: DNA CAG dye complex inhibition, dose response counter-screen | AID 686960 | shares compounds with rCAG binder | hit rate 20% among 250 | DNA CAG/GTC duplex TO-PRO-1 dye displacement fluorescence | IC50, µM; in the data active = IC50 below about 10 µM
Numbers without * were called inactive; i = inactive; . = no result shown.

SMILES	NR3A LBD binder	rCAG binder	FAS TE block	NadD block	rCAG binder conf	dCAG dye counter	others
O=C(O)c1ccc(CSc2nc(-c3ccccc3)cc(C(F)(F)F)n2)cc1	10	55*	-6	8	56*	13*
Cc1cccc(NC(=O)NNC(=O)c2cc3ccccc3cc2O)c1C	-2	30	1	6	.	.
Cc1cc(C)nc(NS(=O)(=O)c2ccc(NC(=O)c3ccc(S(=O)(=O)N(C)C)cc3)cc2)n1	2	12	-4	-2	.	.
C[C@@H]1[C@@H](c2ccccc2)c2cc3ccccc3nc2C(=O)C[C@@H]1C(=O)N1CCCC1	.	10	.	.	.	.
CC(=O)c1cccc(NC(=O)C(OC(=O)c2ccccc2NS(=O)(=O)c2cccs2)c2ccccc2)c1 (configuration not stated)	30*	43*	30	8	36*	17*
CN[C@H]1C[C@H]2c3[nH]c4c(-c5cccc(C)c5)cccc4c3CCN2C(=O)[C@H]1[C@H](C)O	.	3	.	.	.	.
O=C(NNS(=O)(=O)c1cccc(Cl)c1)c1cc(-c2ccc(F)cc2)nc2ccccc12	8	44*	14	6	44*	15*
O=C(Nc1ccccc1)N1c2ccccc2SC1c1ccco1 (configuration not stated)	.	3	.	.	.	.
Cc1ccccc1S(=O)(=O)Nc1nc2ccccc2nc1N1CCc2ccccc2C1	-3	35*	25	6	45*	15*
CCOC(=O)c1ccccc1-c1csc(NS(=O)(=O)c2ccc(Cl)cc2)n1	-10	76*	1	8	70*	33*	DNA CAG DR=i
O=C(Nc1ccc(Cl)c(Cl)c1)Nc1ccccc1NS(=O)(=O)c1cccs1	34*	42*	13	-4	33	9.4*
O=C(N/N=C/c1cccnc1)c1cc2c(ccc3ccccc32)o1	-4	7	-5	3	.	.
O=C(CSc1nnc(SCc2cccc3ccccc23)s1)Nc1ccc(S(=O)(=O)Nc2nccs2)cc1	.	80*	.	.	77*	43*
O=C(O)c1cc(-c2ccc(-c3ccc(F)cc3)o2)nc2ccccc12	5	37*	0	-1	17	4
CC(=O)c1ccc([C@H](O)[C@@H](C(=O)N(C)c2ccccc2)C2CC2)cc1	.	2	.	.	.	.
CN(C)S(=O)(=O)c1cccc(NC(=S)N/N=C/c2cc(Br)ccc2O)c1	12*	46*	24	23	55*	21*
CC(=O)Nc1ccc(S(=O)(=O)Nc2nc3ccccc3nc2N2CCc3ccccc3C2)cc1	16*	49*	5	13	60*	25*
CCN(CC)c1ccc(NC(=O)c2cc3c(C)nn(-c4ccccc4)c3s2)cc1	.	15	.	.	.	.
Cc1ccccc1N(C)C(=O)CN1CCN(c2nc(-c3ccccc3)cs2)CC1	.	2	.	.	.	.
NC(=O)c1c(NC(=O)C2CC=CCC2C(=O)O)sc2c1CCCCC2 (configuration not stated)	2	3	-4	-2	.	.
O=C(Nc1ccncc1)c1cc(-c2ccccn2)nc2ccccc12	2	1	-2	5	.	.
CC(C)OC(=O)c1c(NC(=O)C2CC=CCC2C(=O)O)sc2c1CCCCC2 (configuration not stated)	1	56*	1	8	68*	22*
Cc1nc(Nc2nc(CSc3nc4ccccc4[nH]3)cc(=O)[nH]2)nc2ccccc12	-15	41*	0	27	32	21*
O=C(Nc1ccc(Cl)c(Cl)c1)Nc1ccccc1C(=O)O	18*	61*	22	-5	51*	11*	DNA CAG DR=>30
CN(C)c1cccc(C(=O)Nc2ccc(S(=O)(=O)Nc3nccs3)cc2)c1	-1	36*	2	10	28	10.0*
Cc1ccc2nc(Cl)c(/C=N/Nc3ccc(C(=O)O)cc3)cc2c1	-1	41*	5	0	23	5.3*
Cc1nc(Nc2nc(-c3ccccc3)cc(=O)[nH]2)nc2ccccc12	6	37*	7	14	19	6.5*
